Experimental findings from PubChem BioAssay AID1688 (National Center for Advancing Translational Sciences (NCATS), 2009) are described below.

The whole screen tested about 220,000 compounds, of which about 2,400 (1.1%) were called active. Where a call stands in place of a potency, no number is given. Another 7% or so got no clear call; they are omitted. The call rests on the fitted dose curve; in most records, active means well fitted inhibition curve with a large enough effect; inconclusive means small, poorly fitted or top-dose-only effect, or effect the other way; inactive means no such curve, though single readings can be large or run the other way. Many of the other results were omitted from the sample, so actives are more common in it than they were.
Potency means the concentration at half of the fitted maximal effect.

The test is described as follows: qHTS Multiplex Assay to Identify Dual Action Probes in a Cell Model of Huntington: Aggregate Formation (GFP). Further: nearly all actives have a fitted effect of over 60% in size. As to conditions: PC12 HttQ103-GFP aggregates, Acumen cytometry, 40 h; series mostly up to 9.22 µM. From the text:
NIH Chemical Genomics Center [NCGC]
NIH Molecular Libraries Probe Production centers Network [MLPCN]
Assay Submitter (PI): Wei Zheng
Huntington's disease is a neurodegenerative disorder caused by a trinucleotide repeat expansion in Exon 1 of the Huntingtin gene. The CAG trinucleotide encodes glutamine and polyglutamine expansions cause cell death in selective areas of the brain. Huntington polyglutamine repeats have the tendency to form aggregates which are observable in later stages of the disease. The exact nature of the aggregates, whether toxic, protective, or insignificant, is unclear.
A stable PC12 cell line containing a gene fusion of Exon 1 of the Huntingtin gene linked to GFP under the control of the inducible ecdysone promoter were used as the cell-based model of Huntington Disease for high throughput screening. Exon 1 of the Huntingtin gene contained an expansion of 103 polyglutamines (Q103) which, when expressed, caused cell death and distinct, bright GFP aggregates. The amount of cell death and the size and intensity of GFP aggregates increased over time and induction level. The cell death were quantified with a measurement of ATP content in the cells. A maximal 40-50% of cell death was observed when the Huntington gene was induced in this cell line.
We optimized this assay in a homogeneous 1536 well format. A quantitative high throughput screen (qHTS) was conducted on the PC12 cells which were induced to express the toxic fusion construct. Small molecules which reduced aggregate formation were identified bu using a laser scanning cytometer calibrated to detect the aggregates in cell lysates.
PC12 cells stably containing a construct with an ecdysone inducible promoter expressing GFP fused to the exon 1 of HTTQ103 (Huntington protein which containing a 103 ployglutamine expansion) were used.
NCGC Assay Protocol Summary:
Sequence, Parameter, Description
1, Reagent, 5 uL 1500 cells/well 1536 TC treated White clear bottom plate
2, Compound, 23 nL Tebufenozide inducer (100 nM final) to all columns
3, Compound, 23 nL 40 uM to 0.5 nM Libraries
5, Reagent, 5 ul ATPLite cell death assay reagent
6, Detector, Aggregate quantitation by Acumen Explorer
Media consisted of phenol red free DMEM + 5% equine serum (Hyclone # SH30072.03 ), 5% supplemented Bovine Calf Serum (Hyclone # SH30074.03 ), 1x pen/strep, no G418
Acumen Explorer was used to quantitate GFP aggregates using the following criteria: […] laser excitation, 500-530 nm emission, the PMT was set at a voltage of 450 volts, and objects ranging in size of […] in size having a signal of 6 STDEV above background were collected.
Control columns: 1 = DMSO, 2= 2 uM teb dilns (1:1), 4 = 100 nM Teb inducer. Sample columns received 100 nM Teb.
For `O=c1c2ccccc2nc2n1C(CSc1ccc(Cl)cc1)CN2` (configuration not stated), the Potency result was “inactive”. Take `c1ccc(-c2nnc(N3CCOCC3)c3ccccc23)cc1`: the Potency result was “inactive”. To `O=P(O)(O)OC[C@H](O)CO` belongs “inactive”. The same measure for `Cc1ccc(NC(=O)C(C)c2cccc(C(=O)c3ccccc3)c2)cc1` (configuration not stated): 25.1 µM (active); for `COc1ccc(C(C)=O)cc1COc1ccc(Cl)c(C)c1`: “inactive”. The same measure for `Cc1nc(SCC(=O)N2CC(=O)Nc3ccccc32)c2c(C)c(C)sc2n1`: “inactive”; for `CC(=O)NC(CC(=O)Nc1nccs1)c1ccccc1` (configuration not stated): “inactive”.

Take `COc1cccc(Nc2nnc(SCC(=O)N3CC(=O)Nc4ccccc43)s2)c1`: the Potency result is “inactive”.

On to `C/C=N/N(c1ccccc1)c1ccccc1`, for which the Potency entry was “inactive”. `CCCC(=O)Nc1nnc(-c2ccccc2)o1`: the Potency result is “inactive”.

As to `CCCCC(C(=O)OCC(=O)c1ccc(OC)cc1)N1C(=O)c2ccccc2C1=O` (configuration not stated), the Potency entry is “inactive”. For `Cn1nc(C(F)(F)F)c(-c2ccc(F)cc2)c1NC(=O)CSCC(=O)O`, the Potency result was “inactive”.

In the case of `Cc1c(NC(=O)C(=O)N/N=C/c2cccs2)c(=O)n(-c2ccccc2)n1C`, the Potency entry is “inactive”.

In the case of `Nn1c(SCc2ccccc2)nnc1C1CCCCC1`, the Potency entry is “inactive”. In the case of `Cc1nnc(SCC(=O)N2CCc3ccccc3C2)s1`, the Potency entry is “inactive”. As for `Cn1nc(C(F)(F)F)c(C(=O)Nc2cccc(C(F)(F)F)c2)c1SCc1ccc(Cl)cc1`, the Potency is 12.6 µM (active). In the case of `COc1ccc(CC(=O)NCC(=O)N/N=C/c2cc(Br)ccc2OC)cc1`, the Potency entry is “inactive”.

Take `COc1ccc(Cl)cc1CSc1ncn[nH]1`: the Potency entry is “inactive”. In the case of `O=C(Cc1ccc2c(c1)CCCC2)Nc1ccccc1Cl`, the Potency result was “inactive”. `COc1cccc2c(=O)n(CC(=O)N3CCCCCC3)ccc12`: the Potency result was “inactive”. The same measure for `Cc1nc(CNS(=O)(=O)c2cccnc2)cs1`: “inactive”; for `Oc1ccc(Br)cc1C=Nc1ccc2[nH]ncc2c1`: “inactive”; for `CCOC(=O)C1=C(c2ccc(OC)cc2)C(=O)c2ccccc2C1=O`: 11.2 µM (active). To `CC(=O)c1sc(NC(=O)c2ccc(C)cc2)nc1C` belongs “inactive”; to `Cc1cccc(Cn2c(SCCO)nc3c2c(=O)n(C)c(=O)n3C)c1`, “inactive”.

On to `O=C(NC(=O)c1ccccc1N1CCCCC1)Nc1ccc(Br)cc1`, for which the Potency result is “inactive”. As to `CCOC(=O)c1c(-c2ccc(C)cc2)csc1/N=C(\C)C1=C(O)c2ccccc2C1=O`, the Potency result was “inactive”. Consider `O=C(CC(c1ccccc1)c1cc(Cl)ccc1O)NCCN1CCOCC1` (configuration not stated), for which the Potency result was “inactive”.

For the molecule `Cc1ccc(S(=O)(=O)NCc2csc(C)n2)c(C)c1`, the Potency entry was “inactive”. The same measure for `O=C(CCl)Nc1ccc(Sc2ccc(NC(=O)CCl)cc2)cc1`: “inactive”. With `CSC1=NC2(C)CCCCC2C12C=CC(=O)C=C2` (configuration not stated), the Potency result was “inactive”. As to `CCCCCCc1cc2cc(-c3nnc(-c4ccccc4)o3)c(=O)oc2cc1O`, the Potency was 5.01 µM (active). For `O=c1c2ccccc2nc2n1C(CSc1ccc(F)cc1)CN2` (configuration not stated), the Potency result is “inactive”.

Regarding `c1ccc2sc(NN=C3CCCC3)nc2c1`, the Potency entry is “inactive”. Consider `Cc1ccccc1NCC(=O)N/N=C\c1ccc([N+](=O)[O-])s1`, for which the Potency is 11.2 µM (active). The same measure for `CCC(=O)Nc1cccc(C2=NOC3(C2)C[C@@H](C(N)=O)N(C(=O)c2cc([N+](=O)[O-])cc([N+](=O)[O-])c2C)C3)c1` (some centres not stated): “inactive”; for `COc1ccc(-c2nnc(SCC(=O)c3cccs3)o2)c(OC)c1`: “inactive”.

In the case of `Clc1ccc2nc(-c3ccccc3)nc(C(Cl)Cl)c2c1`, the Potency was 1.41 µM (active). The same measure for `COc1cc(C(F)(F)F)c(C(=O)N(C)c2ccc(Cl)cc2)cn1`: “inactive”.

`CCn1c(NCCc2ccc(OC)c(OC)c2)nc2c1c(=O)n(C)c(=O)n2C`: the Potency result is “inactive”. With `CCOC(=O)C1=C(N)N2C(=O)C(C)SC2=C(C(=O)OCC)C1c1cc(OC)c(OC)c(OC)c1` (configuration not stated), the Potency result was “inactive”. Turning to `O=C(Nc1ccc(N2CCN(C(=O)c3ccccc3)CC2)c(Cl)c1)c1cccnc1`, the Potency was 22.4 µM (active). The same measure for `CC(CNS(=O)(=O)c1ccc(Br)cc1)CN(C)C` (configuration not stated): “inactive”; for `Clc1ccc(CSc2nnc3c(n2)[nH]c2ccccc23)cc1`: “inactive”.

As to `O=C(NNC(=O)c1cnccc1C(F)(F)F)c1ccc(Cl)cc1`, the Potency entry is “inactive”. The same measure for `Cc1cccc(Cn2c(N3CCN(c4ccccc4)CC3)nc3c2c(=O)n(C)c(=O)n3C)c1`: “inactive”; for `Cc1ccc(CSc2nnc(-c3cnccn3)n2C)cc1`: “inactive”; for `CN(C)S(=O)(=O)c1ccc(NC(=O)COC(=O)Cn2[nH]c(=O)c3ccccc3c2=O)cc1`: “inactive”.

For `O=C(Nc1ccc(Cl)cc1)Nc1ccc(C(=O)N2CCOCC2)cc1`, the Potency entry was “inactive”. Consider `COc1cc(/C=N/Nc2nc3ccccc3s2)ccc1O`, for which the Potency result was “inactive”. As to `O=C(CN1C(=O)c2cccc3cccc(c23)C1=O)N1CCCCC1`, the Potency result was “inactive”.

Consider `Cc1ccc(F)cc1NC(=O)Cc1nn(C)c(=O)c2ccccc12`, for which the Potency was 14.1 µM (active). The same measure for `Nc1nnc(SCC(=O)NC2CCCc3ccccc32)s1` (configuration not stated): “inactive”; for `CN(c1ccc(OCC(=O)NC2=NCCS2)cc1)S(=O)(=O)c1ccc(F)cc1`: “inactive”. On to `Cn1nc(-c2ccc(Cl)cc2)c2cc(C(=O)NCc3ccco3)sc21`, for which the Potency is 20 µM (active). As to `CCOC(=O)c1c(C)[nH]c2c1-c1ccccc1C(=O)C2=O`, the Potency was 5.01 µM (active). To `Clc1cccc(-c2nc(NCC3CCCO3)c3ccccc3n2)c1` (configuration not stated) belongs “inactive”; to `COc1ccc(CCN2C(=O)CC(N3CCC(C(N)=O)CC3)C2=O)cc1OC` (configuration not stated), “inactive”; to `O=C(C[n+]1cc(-c2ccc(Cl)c(Cl)c2)n2c1CCC2)c1cccs1`, “inactive”. As for `CN(C)C(=O)c1coc2nc3ccccc3nc12`, the Potency result is “inactive”.

As to `COc1cc(NC(=O)c2ccccc2NS(=O)(=O)c2ccc(Cl)s2)cc(OC)c1`, the Potency was 3.98 µM (active).

Take `CN1CCN(c2nc(Nc3ccc(O)cc3)nc3ccccc23)CC1`: the Potency entry is “inactive”. Regarding `O=C(N/N=C/c1ccccc1O)/C(=C/c1ccccc1)CCO`, the Potency is 7.94 µM (active).

With `CCOc1cccc(NC(=O)CC#N)c1`, the Potency was 1.78 µM (active). For the molecule `Cc1ccc(C(=O)Nc2nnc(-c3cccs3)s2)cc1C`, the Potency result was “inactive”. In the case of `COc1ccc(OC)c(C(=O)CSc2nnc(-c3cccs3)o2)c1`, the Potency entry was “inactive”. Regarding `O=C(Nc1ccncc1)c1c(F)cccc1F`, the Potency was 12.6 µM (active). The same measure for `COC(=O)c1cc(S(=O)(=O)N2CCC(C(N)=O)CC2)oc1C`: “inactive”; for `Cc1c(CCC(=O)O)c(=O)oc2cc3occ(-c4ccccc4)c3cc12`: “inactive”. The same measure for `O=C(O)c1cccc(NC(=O)c2cc(-c3cccc(Cl)c3)nc3ccccc23)c1`: “inactive”; for `CCCCNc1nc2c(c(=O)[nH]c(=O)n2C)n1CCOc1ccccc1`: “inactive”; for `CSc1nc(N(C)NC(=O)c2cccc(C)c2)c2ccccc2n1`: 1.26 µM (active).
